In all, about 18,000 sequences were measured (“log2 normalized intensity”: median about 0.36, highest 2% from about 7.3 on). Many of the other results were omitted from the sample, so the highest values are more common in it than they were.

The target of this experiment is T1, HNF4alpha8 (COS-7 nuclear extract) (Homo sapiens, UniProt P41235-5 1-452).
T1 sequence: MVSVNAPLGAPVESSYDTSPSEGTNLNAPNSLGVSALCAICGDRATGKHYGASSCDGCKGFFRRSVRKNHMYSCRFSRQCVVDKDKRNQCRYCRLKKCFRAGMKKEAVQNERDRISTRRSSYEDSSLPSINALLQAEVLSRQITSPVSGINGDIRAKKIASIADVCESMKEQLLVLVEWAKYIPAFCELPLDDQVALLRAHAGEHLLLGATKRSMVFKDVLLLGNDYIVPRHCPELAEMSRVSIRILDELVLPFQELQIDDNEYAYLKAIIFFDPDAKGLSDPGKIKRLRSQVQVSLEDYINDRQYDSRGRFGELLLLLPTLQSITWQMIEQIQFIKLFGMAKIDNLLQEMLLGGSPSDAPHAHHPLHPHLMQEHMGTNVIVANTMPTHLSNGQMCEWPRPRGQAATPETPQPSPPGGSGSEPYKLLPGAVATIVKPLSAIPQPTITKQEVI
The experiment can be described thus: protein-binding microarray; COS-7 nuclear extract on double-stranded Agilent 4x180k PBM; binding buffer, salt, pH and temperature not given in the material; high values mean tight binding. As to conditions: chain copies: 2; label: 3' end of strand 1 on the slide; dsDNA, one strand shown. The gist of the method: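 Binding signal was defined as the normalized, background-corrected gProcessedSignal reported by Agilent software. It came from nuclear extracts of COS-7 cells transiently transfected with a human HNF4α isoform expression vector, applied to a custom Agilent SurePrint G3 4x180k array. That array held ~44,000 test sequences in quadruplicate as double-stranded ~60-nt oligonucleotides, and bound HNF4α was imaged at 2-µm resolution on an Agilent G2565CA scanner.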
Consider “CCCCAAAAACTTGGACTCTATAGCCTATGCGCCTAGGGAGATTAGAGTATCGGTCGA”, for which the binding signal amounted to 2.66 log2 normalized intensity.
The result for “TGTGACAGAAGTCATGTCTCATTGCCCCTTGCCTAGGGAGATTAGAGTATCGGTCGA” reads 4.58 log2 normalized intensity; that for “ACCTTTATCTGATCAGAAATGTTTGGAATTGCCTAGGGAGATTAGAGTATCGGTCGA”, 1.84 log2 normalized intensity.
The result for “TGTGGGTTCAAATCCATTCAGCAGCGTGTAGCCTAGGGAGATTAGAGTATCGGTCGA” reads -0.128 log2 normalized intensity; that for “TACCTTTCCTGCATTAACATCAACATGGACGCCTAGGGAGATTAGAGTATCGGTCGA”, 2.03 log2 normalized intensity; that for “AGGGACTTTGATCTTCTTACCCCTTTGCTGGCCTAGGGAGATTAGAGTATCGGTCGA”, 3.3 log2 normalized intensity.
The result for “TATCAGTGTTGACCTCTGGACCTCATCTTCGCCTAGGGAGATTAGAGTATCGGTCGA” reads 6.23 log2 normalized intensity; that for “AGAAGCCACTGCGACCTTTGCCCTCCCTAAGCCTAGGGAGATTAGAGTATCGGTCGA”, 8.33 log2 normalized intensity.
For “AATTCCAGTTTGGACTTTGATCCTGATGACGCCTAGGGAGATTAGAGTATCGGTCGA”, the binding signal came out at 10 log2 normalized intensity.
The result for “TTGCCCTTTGCCCAACCCTCTCCCACTCCCGCCTAGGGAGATTAGAGTATCGGTCGA” reads 4.93 log2 normalized intensity; that for “AGTTTCAACTTAACCCCAGTTTAGCAATTTGCCTAGGGAGATTAGAGTATCGGTCGA”, 2.08 log2 normalized intensity; that for “GGACTTCTCTGCCCTCTTCCCTCTACCTCTGCCTAGGGAGATTAGAGTATCGGTCGA”, 1.97 log2 normalized intensity.
Take “GGGCAGGGTCAGAACCTGCCCATGACCTTTGCCTAGGGAGATTAGAGTATCGGTCGA”: the binding signal worked out at 6.45 log2 normalized intensity.
As for “AACTACAGTTGACCTTTGAACACCACAAGTGCCTAGGGAGATTAGAGTATCGGTCGA”, the figure is 8.13 log2 normalized intensity.
The result for “GAGTACTTGGACTTTAACCTTTAGATTACTGCCTAGGGAGATTAGAGTATCGGTCGA” reads 7.94 log2 normalized intensity; that for “CCTCCAGCTCTTTTGAACCCAAGGCCAAACGCCTAGGGAGATTAGAGTATCGGTCGA”, 2.07 log2 normalized intensity.
As for “GCCTTATTATCTGCTTTTATGACCTTTGACGCCTAGGGAGATTAGAGTATCGGTCGA”, the figure is 8.05 log2 normalized intensity; as for “TATGCTCTCTCTCCACCTGGAGGGACTTTGGCCTAGGGAGATTAGAGTATCGGTCGA”, 3.06 log2 normalized intensity; as for “CCCTCCCTAAATCCAGAGGTATTTGGCCCAGCCTAGGGAGATTAGAGTATCGGTCGA”, 1.83 log2 normalized intensity.
With “CCCCTTCTGTTTCCAGAAATCTGACCTCTGGCCTAGGGAGATTAGAGTATCGGTCGA”, the binding signal turned out to be 5.06 log2 normalized intensity.
The result for “GGTGGACTTTGGCCGTGAAGCCGTCCTGTCGCCTAGGGAGATTAGAGTATCGGTCGA” reads 5.87 log2 normalized intensity; that for “ACAGCACTTAGGGTTCAAAGGTTGTTGAGCGCCTAGGGAGATTAGAGTATCGGTCGA”, 6.67 log2 normalized intensity.
The result for “ATCTGTATCAGCCTGTGACAAAGTCCATCTGCCTAGGGAGATTAGAGTATCGGTCGA” reads 5.65 log2 normalized intensity.
As for “TTATGTACTTAGTGTTTTATGTGTATTTACGCCTAGGGAGATTAGAGTATCGGTCGA”, the figure is 2.09 log2 normalized intensity; as for “CTCCCCTCCTCCAGATGGGCTCATGTAACAGCCTAGGGAGATTAGAGTATCGGTCGA”, 2.65 log2 normalized intensity; as for “GTCCCTGGCCCCGGGGCGGGGGCGGGCTGGGCCTAGGGAGATTAGAGTATCGGTCGA”, -0.21 log2 normalized intensity.
With “TGACAACTGAATGTGACCTTTTGGACCACAGCCTAGGGAGATTAGAGTATCGGTCGA”, the binding signal was determined as 7.4 log2 normalized intensity.
The result for “ACACAGTACTTTGTACATGGGAATAGACATGCCTAGGGAGATTAGAGTATCGGTCGA” reads 0.975 log2 normalized intensity; that for “ATGAGATACCCATTCACATGACCTTTGTCCGCCTAGGGAGATTAGAGTATCGGTCGA”, 8.96 log2 normalized intensity; that for “CCTTGCTATGGAGTGGACTTTGGCTTATGCGCCTAGGGAGATTAGAGTATCGGTCGA”, 7.08 log2 normalized intensity.
For the sequence “CGACCTCCCCGTCACCCTCCCCGCCACCCCGCCTAGGGAGATTAGAGTATCGGTCGA”, the binding signal was determined as 7.01 log2 normalized intensity.
The result for “CTGGTTCTGCAAGGCAACTGACCTTTGGATGCCTAGGGAGATTAGAGTATCGGTCGA” reads 8.71 log2 normalized intensity; that for “AGTCACACACACCTGTGTCCCCCAGGTCCAGCCTAGGGAGATTAGAGTATCGGTCGA”, 3.56 log2 normalized intensity.
The result for “AAGCACATACTTCTTCCTGTTTGACCTTCGGCCTAGGGAGATTAGAGTATCGGTCGA” reads 5.61 log2 normalized intensity; that for “ATTAACTAACCTTTGAACCAGATGGCCCTCGCCTAGGGAGATTAGAGTATCGGTCGA”, 4.3 log2 normalized intensity.
Regarding “TGGCGTATGCAGCAGGGCAGCAGCCTGACCGCCTAGGGAGATTAGAGTATCGGTCGA”, the binding signal is 0.823 log2 normalized intensity.
As to “CATACTTCTTCCTGTTTGACCTTCGAACCCGCCTAGGGAGATTAGAGTATCGGTCGA”, the binding signal was 10.1 log2 normalized intensity.
As for “CACTCATGGTGTTTGCTTTGTGAAGGCTTAGCCTAGGGAGATTAGAGTATCGGTCGA”, the figure is 0.417 log2 normalized intensity; as for “CACAAACATACAACCATCAAAGGTCACTTTGCCTAGGGAGATTAGAGTATCGGTCGA”, 4.93 log2 normalized intensity.
As for “TAAACCTGTTTGGTATCTACTCGGCAAAACGCCTAGGGAGATTAGAGTATCGGTCGA”, the figure is 1.28 log2 normalized intensity; as for “CCTTTGAGATAGCTATGATTATCCTTATCTGCCTAGGGAGATTAGAGTATCGGTCGA”, -0.293 log2 normalized intensity.
As for “AGCAATGTTTCTTGTCCAGGGACTTTGAACGCCTAGGGAGATTAGAGTATCGGTCGA”, the figure is 6.55 log2 normalized intensity; as for “ATCACTGAAGCGACCCCTCGAGGCAACCTTGCCTAGGGAGATTAGAGTATCGGTCGA”, 1.75 log2 normalized intensity; as for “GCTCTAGACATCGACCTTTGTGGGCTTCAGGCCTAGGGAGATTAGAGTATCGGTCGA”, 3.19 log2 normalized intensity.
“GGAGACCTGAAACTAGACCAAGAAGACTTTGCCTAGGGAGATTAGAGTATCGGTCGA”: the binding signal is -0.267 log2 normalized intensity.
As for “TGGTTTTCCAATCTGGTGAAAGATGATGAGGCCTAGGGAGATTAGAGTATCGGTCGA”, the figure is 0.365 log2 normalized intensity; as for “GGCAGGCTTCGAAAAATGGGTCTGGGATGTGCCTAGGGAGATTAGAGTATCGGTCGA”, 0.36 log2 normalized intensity; as for “TTAGGGAGGGGCCAGGACAAAGGTCCTGTGGCCTAGGGAGATTAGAGTATCGGTCGA”, 2.51 log2 normalized intensity.
The result for “GAGGACTTTGGCCTTTTGTGAGATATGGACGCCTAGGGAGATTAGAGTATCGGTCGA” reads 4.16 log2 normalized intensity; that for “TATACCTGTACACTTACAAGTGTACAAAGGGCCTAGGGAGATTAGAGTATCGGTCGA”, 2.96 log2 normalized intensity; that for “TCCTTCAGCGTGAACTTTGACATGAGAGAAGCCTAGGGAGATTAGAGTATCGGTCGA”, 4.21 log2 normalized intensity.
The result for “ATCAAAGGCTTCTAGAAGAGGTTAAAGACCGCCTAGGGAGATTAGAGTATCGGTCGA” reads 1.58 log2 normalized intensity; that for “GTGGGAGAAAGCTTTGGACTTTGGGCTGTGGCCTAGGGAGATTAGAGTATCGGTCGA”, 6.47 log2 normalized intensity; that for “GATAGATATGTTGAAGTGACTAAATGAGAAGCCTAGGGAGATTAGAGTATCGGTCGA”, -0.611 log2 normalized intensity.
Turning to “CTAATGGAGAGGATGGGGACAAAGGTCAAGGCCTAGGGAGATTAGAGTATCGGTCGA”, the binding signal was 8.12 log2 normalized intensity.
As for “CACATTCCTAGACCTTTGACCTTTATACCTGCCTAGGGAGATTAGAGTATCGGTCGA”, the figure is 8.55 log2 normalized intensity; as for “TGCTTCCAAGTTATGCAGACCTTTGCCCTTGCCTAGGGAGATTAGAGTATCGGTCGA”, 7.7 log2 normalized intensity; as for “TCAGTTTGGCTCTTATGTCCCTCCTGACCTGCCTAGGGAGATTAGAGTATCGGTCGA”, 3.83 log2 normalized intensity.

For the origin of these results see paper PMC10726135, “HNF4α isoforms regulate the circadian balance between carbohydrate and lipid metabolism in the liver”.
